The nature of experiment [1]: qHTS for differential inhibitors of proliferation of Plasmodium falciparum line 7G8 (AID 1815).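 Further: parasite growth measured after three days of incubation.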 Further: potency means the concentration at half of the fitted maximal effect.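 On activity change, negative = inhibition: plate controls were vehicle wells for no effect and reference inhibitor wells for full effect.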 Background: Quantitative high-throughput screening tests each substance at several concentrations.
The nature of experiment [2]: qHTS for differential inhibitors of proliferation of Plasmodium falciparum line Dd2 (AID 1882).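 Further: plate controls were DMSO vehicle for no effect and 0.29 µM artemisinin for full effect; nearly all actives have a fitted effect of over 65% in size.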 To be noted: Potency: Plasmodium falciparum Dd2 proliferation inhibition. The method in brief:
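Dd2-infected erythrocytes (0.3% parasitemia, 2.5% hematocrit final) incubated with compound 72 h at 37 C, 5% CO2; lysed with saponin/Triton buffer containing SYBR Green I, incubated overnight in the dark, then read by fluorescence (485/535 nm). Normalized to 0.29 uM artemisinin and DMSO.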

The nature of experiment [3]: qHTS for differential inhibitors of proliferation of Plasmodium falciparum line W2 (AID 1883).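 Further: parasites grown with compound for 72 h before lysis and staining.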 Further: potency means the concentration at half of the fitted maximal effect.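 On activity change, negative = inhibition: 0% = vehicle wells and -100% = control inhibitor wells.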 To be noted: Potency: Plasmodium falciparum W2 proliferation inhibition.
A short description of experiment [4]: AP1 Signaling Pathway (AID 357; active means well fitted curve in either direction with a large enough effect, not every such curve was filed as active;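 further: ME-180 reporter cells stimulated with EGF at its EC50 level; on the % scale 0 is the no-effect control and ±100 the full control effect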). The note with it: ME-180 AP-1-bla reporter, EGF-induced, beta-lactamase ratio, 5 h; at 7.69 µM (top of the series) unless noted. The method in brief:
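Modulation of EGF-driven AP-1 transcription was assessed with a beta-lactamase reporter in ME-180 cells. Compound and EC50 EGF were co-incubated 5 hours at 37 °C before 2.5-hour CCF4 loading at room temperature and dual-emission reading.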

For experiment [5], the target named is Cytochrome P450 1A2 (Homo sapiens) (UniProt P05177). Nature of the experiment: p450-cyp1a2 (AID 410; calls by dose curve; further: potency means the concentration at half of the fitted maximal effect;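 on activity change, negative = inhibition: -100% = full effect of reference inhibitor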). The method, boiled down:
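20nM CYP1A2 with 100uM Luciferin-ME (at Km) in 100mM KPO4; compound preincubated 10 min, NADPH regeneration added, 60 min at room temperature. Luciferin quantified by luminescence after detection reagent; normalized to 57 uM furafylline.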

Experiment [6] in a line: Stat Signaling Pathway (AID 446; active means well fitted curve in either direction with a large enough effect, not every such curve was filed as active;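 further: ME-180 cervical cancer cells given 40 pM IL-6 alongside compound; SIE-controlled beta-lactamase reporter measured as 460/530 nm FRET emission ratio; on the % scale 0 is the no-effect control and ±100 the full control effect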). The note with it: ME-180 SIE beta-lactamase reporter, IL-6 stimulated, 5 h; at 7.69 µM (top of the series) unless noted. The method in brief: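 Screening format detects activators and inhibitors alike: ME-180 SIE-bla cells stimulated at 40 pM IL-6 for 5 hrs with compound, then dual-emission beta-lactamase read at 405 nm excitation.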
Experiment [7] deals with Glucocorticoid receptor (Homo sapiens) (UniProt P04150). Nature of the experiment: GR-GFP Redistribution (AID 450;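 active means compounds whose dose series gives a full or clear partial fitted curve of increased nuclear translocation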; further: potency means the concentration at half of the fitted maximal effect). To be noted: U2OS GR-GFP nuclear translocation, laser cytometry, 2 h.
Chain of Glucocorticoid receptor (Homo sapiens) (P04150 whole entry, looked up, the tested form may be a part): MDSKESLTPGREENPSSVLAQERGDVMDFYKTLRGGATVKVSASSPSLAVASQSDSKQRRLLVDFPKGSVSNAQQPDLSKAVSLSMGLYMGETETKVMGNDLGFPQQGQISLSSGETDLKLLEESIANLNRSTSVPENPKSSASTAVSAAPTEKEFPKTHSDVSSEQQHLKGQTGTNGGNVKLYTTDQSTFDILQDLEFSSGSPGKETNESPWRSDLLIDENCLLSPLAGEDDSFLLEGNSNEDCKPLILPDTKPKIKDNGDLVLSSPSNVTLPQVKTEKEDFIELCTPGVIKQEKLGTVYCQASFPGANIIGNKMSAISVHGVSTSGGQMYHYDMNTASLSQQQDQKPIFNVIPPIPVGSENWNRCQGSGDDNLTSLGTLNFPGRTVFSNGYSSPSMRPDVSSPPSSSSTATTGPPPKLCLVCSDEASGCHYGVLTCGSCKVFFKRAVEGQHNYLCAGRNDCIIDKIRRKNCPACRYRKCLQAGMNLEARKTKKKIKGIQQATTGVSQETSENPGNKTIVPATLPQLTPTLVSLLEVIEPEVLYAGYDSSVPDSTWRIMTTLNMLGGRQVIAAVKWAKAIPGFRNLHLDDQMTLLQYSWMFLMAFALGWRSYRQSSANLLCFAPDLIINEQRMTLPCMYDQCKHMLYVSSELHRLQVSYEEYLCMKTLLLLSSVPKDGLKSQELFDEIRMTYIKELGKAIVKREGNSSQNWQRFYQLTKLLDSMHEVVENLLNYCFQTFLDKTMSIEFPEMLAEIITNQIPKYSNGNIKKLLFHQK
Experiment [8] shares this target. Nature of the experiment: GR-EFC Redistribution (AID 451; calls by dose curve; further: potency means the concentration at half of the fitted maximal effect). To be noted: CHO-K1 GR-EFC translocation, beta-gal luminescence, 2 h. The method in brief: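 CHO-K1 cells stably expressing nuclear-localized β-gal enzyme acceptor and GR fused C-terminally to the enzyme donor fragment; ligand-driven nuclear translocation restores β-gal by complementation. Compounds titrated up to 46 uM final, 2 h at 37 °C; luminescence read.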

Experiment [9] concerns the target Guanine nucleotide-binding protein G(i) subunit alpha-1 (Homo sapiens) (UniProt P63096). Nature of the experiment: qHTS Assay for Inhibitors of RGS12 GoLoco Motif Activity (Green Fluorophore) (AID 879).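 Further: 0% = labeled peptide with Gαi1 and full inhibition = labeled peptide alone without protein; negative values mean loss of peptide binding seen as reduced polarization.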 The method, boiled down:
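Fluorescence polarization assay: 50 nM Gαi1 with 10 nM FITC-labeled RGS12 GoLoco peptide in 10 mM Tris pH 7.5, 150 mM NaCl, 0.1 mM GDP, 0.05% NP40, 10 min at room temperature with compound.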

Experiment [10] addresses Pyruvate kinase PKM (Homo sapiens) (UniProt P14618). As to the kind of experiment: qHTS Assay for Activators of Human Muscle Pyruvate Kinase (AID 954; active means well fitted curve in the direction sought with a large enough effect, not every such curve was filed as active;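 further: 0% = uninhibited enzyme and -100% = no enzyme or full thiadiazolimine inhibition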). The method, boiled down:
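Reaction: 0.1 nM purified PKM2 with 0.5 mM phosphoenolpyruvate and 0.1 mM ADP, room temperature, 1 h. Readout: luciferase-based ATP luminescence after stop reagent. Activators judged against a 0.3 nM enzyme column.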

Experiment [11] deals with Alpha-galactosidase A (Homo sapiens) (UniProt P06280). Nature of the experiment: Counterscreen for Glucocerebrosidase Inhibitors: qHTS Assay for Human alpha-Galactosidase at pH 4.5 (AID 992). Further: 0% is about no effect. The method in brief:
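Concentration-response curves (0.7 nM to 77 uM final) were modeled with the Hill equation to give AC50. Reactions: 2 nM enzyme, 80 uM fluorogenic alpha-galactoside, pH 4.5 citric acid buffer, 20 min, room temperature.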
On the technique in general: Counterscreens check selectivity or assay interference.

The target in experiment [12] is alpha-glucosidase (Oryza sativa, rice) (UniProt Q653V4). Nature of the experiment: Counterscreen for Glucocerebrosidase Inhibitors: qHTS Assay for Rice alpha-Glucosidase at pH 5.0 (AID 997).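 Further: 0% = full activity with enzyme and -100% = basal without enzyme.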 The method in brief: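 Rice alpha-glucosidase (4 nM final) with 400 uM 4-methylumbelliferyl-alpha-D-glucopyranoside in citrate buffer pH 5.0, 20 min at room temperature, stopped at pH 10; fluorescence 365/440 nm, compounds 0.7 nM–77 uM, AC50 from Hill fits.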

A short description of experiment [13]: qHTS Assay for Modulators of Human Peripheral Myelin Protein 22 (PMP22) Expression/Activity (AID 1967; active means well fitted curve in the direction sought with a large enough effect in the signal ratio; the % refers to the signal ratio;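 further: 0% = untreated cells and 100% end not stated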). The method, boiled down:
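Luminescence ratio of Pmp22 promoter-driven green luciferase to EF-alpha-driven red luciferase, in engineered mouse MSC80 Schwann cells, served as read-out. Compounds were incubated 24h; untreated cells defined 0% Activity; curves were classified by r2, magnitude and activity.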

The nature of experiment [14]: qHTS profiling for inhibitors of Plasmodium falciparum proliferation (AID 504749). Further: potency means the concentration at half of the fitted maximal effect.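 On activity, negative = inhibition: 0% = DMSO vehicle and full inhibition = artemisinin control.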 On all read-outs here: nearly all actives have a fitted effect of over 60% in size. To be noted: P. falciparum in erythrocytes, SYBR Green DNA, 72 h; for activity, negative = inhibition: at 28.7 µM (top of the series). The method in brief:
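Parasite proliferation within erythrocytes, 72 h exposure. Endpoint: SYBR Green I fluorescence after overnight lysis at room temperature. Controls: 0.29 uM artemisinin, DMSO.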

Experiment [15] addresses M-phase phosphoprotein 8 (Homo sapiens) (UniProt Q99549). Nature of the experiment: qHTS Validation Assay for Inhibitors for MPP8 Chromodomain Interactions with Methylated Histone Tails (AID 488949). Further: nearly all actives have a fitted effect of over 55% in size. Further: potency means the concentration at half of the fitted maximal effect.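 On activity change, negative = inhibition: 50 nM MPP8 with 50 nM peptide preformed then compounds added for 30 min; AlphaScreen signal from MPP8 chromodomain bound to biotinylated H3K9me3 peptide; top concentration of the series differs between compounds; on the % scale 0 is the no-effect control and ±100 the full control effect.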 The method in brief: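 50 nM MPP8 + 50 nM b-H3K9me3 peptide, PBS pH 7.4/0.01% Tween-20, 30 min RT; + cpd 30 min RT; + AlphaScreen donor/Ni-chelate acceptor beads 10 ug/mL final, 30 min dark; luminescence read.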

Experiment [16] addresses Pyruvate kinase (Leishmania mexicana) (UniProt Q27686). Nature of the experiment: qHTS Validation Assay for Inhibitors of Leishmania Mexicana Pyruvate Kinase (AID 945).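 Further: 0% = DMSO only neutral control wells.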 The method in brief: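 Substrate mix (0.5 mM PEP, 0.1 mM ADP, 7 mM MgCl2, 50 mM KCl, pH 7.2 imidazole) received compound by pin tool, then 0.2 nM LmPYK E451W. After 1 h at room temperature, PKLight was added and luminescence measured.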

Molecules are shown by their SMILES. Values without a mark were called inactive. Records with an inconclusive call do not appear. The source made the active and inactive calls. Unless noted, the call rests on the fitted dose curve; in most records, active means well fitted curve in the direction sought with a large enough effect; inconclusive means small, poorly fitted or top-dose-only effect, or another doubt; inactive means no such curve, though single readings can be large; an effect the other way counts as inactive or inconclusive.

Chain of Guanine nucleotide-binding protein G(i) subunit alpha-1 (Homo sapiens) (P63096 whole entry, looked up): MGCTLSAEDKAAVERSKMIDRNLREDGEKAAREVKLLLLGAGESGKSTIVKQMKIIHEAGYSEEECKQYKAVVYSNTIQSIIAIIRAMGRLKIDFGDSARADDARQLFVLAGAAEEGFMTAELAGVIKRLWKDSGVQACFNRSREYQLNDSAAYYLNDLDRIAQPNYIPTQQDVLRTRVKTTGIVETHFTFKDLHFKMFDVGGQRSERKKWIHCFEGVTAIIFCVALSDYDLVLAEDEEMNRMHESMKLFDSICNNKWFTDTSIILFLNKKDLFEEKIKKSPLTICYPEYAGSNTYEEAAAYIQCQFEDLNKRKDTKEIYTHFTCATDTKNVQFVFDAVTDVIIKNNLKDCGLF
Chain of Cytochrome P450 1A2 (Homo sapiens) (P05177 whole entry, looked up): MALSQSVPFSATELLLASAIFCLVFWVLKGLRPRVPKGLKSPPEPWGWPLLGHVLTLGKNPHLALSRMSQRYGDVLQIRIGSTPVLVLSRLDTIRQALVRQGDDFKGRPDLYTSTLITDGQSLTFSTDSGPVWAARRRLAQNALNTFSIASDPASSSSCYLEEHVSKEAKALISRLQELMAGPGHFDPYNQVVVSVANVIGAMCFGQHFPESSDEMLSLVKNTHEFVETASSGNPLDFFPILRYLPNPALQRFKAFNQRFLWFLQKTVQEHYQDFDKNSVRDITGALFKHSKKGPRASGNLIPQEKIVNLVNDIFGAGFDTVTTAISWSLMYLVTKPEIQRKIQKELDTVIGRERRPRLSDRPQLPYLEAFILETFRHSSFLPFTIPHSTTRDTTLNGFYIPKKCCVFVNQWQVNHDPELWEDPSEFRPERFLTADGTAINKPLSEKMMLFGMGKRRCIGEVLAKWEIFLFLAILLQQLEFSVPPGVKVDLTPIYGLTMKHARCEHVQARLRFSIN
Chain of Pyruvate kinase (Leishmania mexicana) (Q27686 2-499 E452W): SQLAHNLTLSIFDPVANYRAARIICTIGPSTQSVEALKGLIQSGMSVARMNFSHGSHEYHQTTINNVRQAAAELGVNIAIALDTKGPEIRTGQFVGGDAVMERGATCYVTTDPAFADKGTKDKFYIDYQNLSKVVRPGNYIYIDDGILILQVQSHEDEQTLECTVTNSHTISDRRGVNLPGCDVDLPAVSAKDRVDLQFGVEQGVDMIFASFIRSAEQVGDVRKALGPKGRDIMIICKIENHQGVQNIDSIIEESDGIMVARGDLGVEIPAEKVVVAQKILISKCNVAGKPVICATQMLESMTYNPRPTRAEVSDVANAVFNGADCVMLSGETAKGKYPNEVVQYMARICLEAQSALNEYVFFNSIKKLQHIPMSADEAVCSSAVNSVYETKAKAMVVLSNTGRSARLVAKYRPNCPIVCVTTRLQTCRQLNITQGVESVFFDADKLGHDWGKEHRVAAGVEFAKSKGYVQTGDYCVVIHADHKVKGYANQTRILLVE
Chain of Pyruvate kinase PKM (Homo sapiens) (P14618 whole entry, looked up): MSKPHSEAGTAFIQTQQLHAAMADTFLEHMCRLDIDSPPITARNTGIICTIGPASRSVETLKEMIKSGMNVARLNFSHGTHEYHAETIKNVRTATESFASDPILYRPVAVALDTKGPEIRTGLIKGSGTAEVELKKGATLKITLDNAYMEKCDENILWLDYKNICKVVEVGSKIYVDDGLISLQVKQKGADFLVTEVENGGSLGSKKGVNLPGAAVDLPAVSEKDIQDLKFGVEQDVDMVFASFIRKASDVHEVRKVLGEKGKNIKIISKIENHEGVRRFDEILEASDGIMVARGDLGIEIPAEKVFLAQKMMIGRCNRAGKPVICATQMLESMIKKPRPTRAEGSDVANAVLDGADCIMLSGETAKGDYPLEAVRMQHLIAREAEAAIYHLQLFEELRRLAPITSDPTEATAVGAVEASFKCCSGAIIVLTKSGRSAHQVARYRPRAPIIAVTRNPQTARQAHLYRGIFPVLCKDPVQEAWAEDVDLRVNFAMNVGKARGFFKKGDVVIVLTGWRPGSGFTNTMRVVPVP
Chain of Alpha-galactosidase A (Homo sapiens) (P06280 whole entry, looked up): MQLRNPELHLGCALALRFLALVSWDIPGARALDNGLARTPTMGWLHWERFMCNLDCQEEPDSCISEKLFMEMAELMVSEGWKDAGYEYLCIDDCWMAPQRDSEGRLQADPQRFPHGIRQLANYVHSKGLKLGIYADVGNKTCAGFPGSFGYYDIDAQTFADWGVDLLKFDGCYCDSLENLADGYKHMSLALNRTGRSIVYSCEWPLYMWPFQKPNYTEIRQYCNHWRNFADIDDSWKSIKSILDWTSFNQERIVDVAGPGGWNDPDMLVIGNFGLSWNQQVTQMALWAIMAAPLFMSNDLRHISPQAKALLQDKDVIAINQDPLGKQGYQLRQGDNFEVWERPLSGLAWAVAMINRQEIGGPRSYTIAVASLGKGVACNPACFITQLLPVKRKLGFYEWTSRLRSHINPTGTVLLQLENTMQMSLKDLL
Chain of M-phase phosphoprotein 8 (Homo sapiens) (Q99549 whole entry, looked up): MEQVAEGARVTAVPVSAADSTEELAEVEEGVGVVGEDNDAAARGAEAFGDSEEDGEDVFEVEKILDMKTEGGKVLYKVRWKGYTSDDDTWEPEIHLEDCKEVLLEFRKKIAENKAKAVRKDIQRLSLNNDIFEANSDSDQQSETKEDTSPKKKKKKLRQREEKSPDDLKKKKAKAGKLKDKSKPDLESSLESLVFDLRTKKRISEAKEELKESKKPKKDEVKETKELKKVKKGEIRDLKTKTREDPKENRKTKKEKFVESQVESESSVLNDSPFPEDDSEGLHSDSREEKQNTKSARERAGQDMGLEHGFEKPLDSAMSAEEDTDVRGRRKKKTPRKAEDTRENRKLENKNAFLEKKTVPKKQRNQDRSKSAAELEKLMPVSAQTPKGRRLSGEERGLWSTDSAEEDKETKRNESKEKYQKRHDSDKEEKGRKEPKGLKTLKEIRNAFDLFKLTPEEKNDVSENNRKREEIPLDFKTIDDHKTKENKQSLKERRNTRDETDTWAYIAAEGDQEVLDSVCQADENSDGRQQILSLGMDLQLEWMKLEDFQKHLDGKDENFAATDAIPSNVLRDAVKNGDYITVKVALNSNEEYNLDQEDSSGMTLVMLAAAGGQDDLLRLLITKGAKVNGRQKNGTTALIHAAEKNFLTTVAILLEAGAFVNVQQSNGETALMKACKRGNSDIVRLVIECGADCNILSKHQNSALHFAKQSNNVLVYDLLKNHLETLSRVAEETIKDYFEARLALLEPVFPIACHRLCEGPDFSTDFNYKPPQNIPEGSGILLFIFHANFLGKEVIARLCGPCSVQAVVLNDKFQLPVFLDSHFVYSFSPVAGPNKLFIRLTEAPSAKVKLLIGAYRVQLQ

With `CNc1ncnc2c1ncn2[C@@H]1O[C@H](CO)[C@H](O)[C@H]1O`, the Potency entry in experiment [1], in experiment [2] and in experiment [3] was “inactive” throughout.
Regarding `CCSC(N)=Nc1ccc(C(F)(F)F)cc1`, the activity change, negative = inhibition in experiment [4] was -5.3% [at 38 µM]. Moreover, the Potency is 2.51 µM (active) in experiment [5], above 46 µM in experiment [7] and above 46 µM in [8]. Moreover, the activity, negative = inhibition in experiment [6] is 13.4% [at 38 µM]. In addition, the call in [9], in [10], in [11], in experiment [12] and in [13] was inactive. Moreover, in experiment [1], the Potency result is “inactive”.
Consider `N[C@H](Cc1ccc(O)c(O)c1)C(=O)O`, for which the Potency result in [1] and in [3] was “inactive” each time. In addition, in experiment [13], the outcome was inactive. Besides, the activity, negative = inhibition in [14] (parasite line A) is 9.99%; in [14] (parasite line B) it was 20.6%.
Consider `NC(=S)NCCCC(N)C(=O)O` (stereo not drawn), for which the Potency result in experiment [1], in experiment [2] and in [3] was “inactive” throughout. Besides, the Potency in experiment [15] is 20 µM (active).
For the compound `Nc1nc2c(nc(Br)n2C2O[C@H]3COP(=O)(O)O[C@@H]3C2O)c(=O)[nH]1` (stereo partly drawn), the Potency in [3] is 6.31 µM (active).
For `CSc1nc(N)c2ncn([C@@H]3O[C@H](COP(=O)(O)OP(=O)(O)OP(=O)(O)O)[C@H](O)[C@H]3O)c2n1`, the Potency in [3] was 12.6 µM (active).
With `Nc1ncnc2c1ncn2[C@@H]1O[C@H](CO)[C@H](O)[C@H]1O`, the Potency result in experiment [1], in [2] and in experiment [15] was “inactive” each time. In addition, the outcome in [13] was inactive.
Turning to `O=[N+]([O-])c1ccc(CSc2ncnc3c2ncn3[C@@H]2O[C@H](CO)[C@H](O)[C@H]2O)cc1`, the result in [13] was inactive.
Regarding `C[C@H]1CC2[C@@H]3CCC4=CC(=O)C=C[C@]4(C)[C@@]3(Cl)[C@@H](O)C[C@]2(C)[C@@]1(O)C(=O)CO` (stereo partly drawn), the compound was classed as inactive in experiment [13]. In addition, the Potency entry in experiment [15] is “inactive”.
`CC(=O)NCCc1ccc(O)c(O)c1`: in experiment [4], the activity change, negative = inhibition was -4.94% [at 38 µM]. The Potency entry in experiment [5] and in experiment [16] was “inactive” each time. The activity, negative = inhibition in experiment [6] is 5.1% [at 38 µM]. The Potency in experiment [7] and in experiment [8] was above 46 µM throughout. Further, the call in [9], in [10], in experiment [11], in experiment [12] and in experiment [13] was inactive.
As to `CC(C)C[C@H]1C(=O)N2CCCC2[C@]2(O)O[C@](NC(=O)[C@@H]3C=C4c5cccc6[nH]c(Br)c(c56)C[C@H]4N(C)C3)(C(C)C)C(=O)N12` (stereo partly drawn), the Potency entry in experiment [15] was “inactive”. Further, the Potency in experiment [14] (parasite line A) is 11.2 µM (active); in experiment [14] (parasite line B), 5.62 µM (active).
In the case of `CCCCCCCCCCCCCCC/C=C/[C@@H](O)[C@H](NC(=O)CCCCCCCCCCCCC)OC` (tested in a mixture with another compound), the Potency entry in [1], in experiment [2] and in experiment [3] was “inactive” in each case. Further, the call in [13] was inactive.
On to `NC(=NCCC[C@H](N)C(=O)O)NO`, for which the activity change, negative = inhibition in [4] was -0.154% [at 38 µM]. For the same compound, the Potency result in [5], in [16], in [1] and in experiment [3] was “inactive” each time. For the same compound, the activity, negative = inhibition in experiment [6] is -18.2% [at 38 µM]. Also, the Potency in [7] and in experiment [8] was above 46 µM each time. Moreover, the call in [9], in experiment [10], in [11], in experiment [12] and in experiment [13] was inactive.
As for `NCCCCNS(=O)(=O)c1cccc2c(Cl)cccc12`, the activity change, negative = inhibition in experiment [4] was -2.83% [at 38 µM]. Also, the Potency in experiment [5] was 15.8 µM (active); in experiment [7], above 46 µM; in [8], above 46 µM; in experiment [1], 8.91 µM (active); in [3], 11.2 µM (active). Also, the activity, negative = inhibition in [6] was 3.48% [at 38 µM]. Besides, the compound was called inactive in [9], in experiment [10], in experiment [11] and in experiment [12]. In experiment [16], the Potency entry was “inactive”.
For `OC[C@H]1O[C@@H](n2cnc3c(Nc4ccccc4)ncnc32)[C@H](O)[C@H]1O`, the Potency entry in [1], in [2] and in experiment [3] was “inactive” throughout.
On to `CC(N)=NCCCC(N)C(=O)O` (stereo not drawn), for which the Potency result in experiment [1] and in [3] was “inactive” each time. Further, in [13], the result was inactive.
Consider `CC(C)CN(C)c1nc(N)c(C(=O)N=C(N)N)nc1Cl`, for which the Potency was 0.794 µM (active) in experiment [5], above 46 µM in [8], 11.2 µM (active) in [1] and 2.82 µM (active) in experiment [3]. Besides, in experiment [6], the activity, negative = inhibition is -2.92% [at 38 µM]. Further, the compound was classed as inactive in experiment [9], in experiment [10], in [11] and in experiment [12]. Also, the Potency entry in experiment [16] is “inactive”.
As for `COc1cc2c(cc1OC)C(c1ccccc1)CN(C)CC2` (stereo not drawn), the Potency in experiment [3] was 7.94 µM (active). In addition, the outcome in experiment [13] was inactive. The activity, negative = inhibition in [14] (parasite line A) was -10.7%; in [14] (parasite line B), -13.2%.
Regarding `CCCCC#Cc1nc(N)c2ncn([C@@H]3O[C@H](C(=O)NCC)[C@@H](O)[C@H]3O)c2n1`, the Potency in experiment [1] was 7.94 µM (active); in experiment [3] it was 11.2 µM (active). Besides, the Potency entry in experiment [15] is “inactive”.

The record behind these values is PubChem BioAssay (NCATS).
